# Measurements from PubChem BioAssay AID602393 (Broad Institute, 2012).
# About 7,000 (2%) of roughly 350,000 compounds were called active. The sample holds actives, similar compounds and a random draw of the others, so the mix is not that of the screen. Unmarked numbers belong to inactive results. Rule as the data show it: active = activation above about 40%; inconclusive = no clear call, values can overlap the other calls; inactive = below that.
# Experiment: raisers of Bmi1 knock-in reporter signal – mouse ES cells, Bmi1 luciferase knock-in, single point, esBAF inhibitor project, primary screen (AID 602393);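 also: 0% = median of the plate's neutral control wells and 100% = double that signal; a rise in the Bmi1 reporter signal indicates esBAF inhibition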
# Conditions: 24 h, at 12.5 µM, stronger effect = higher value, 100% = twice the neutral-well signal
row,Compound,reporter increase
1,O=C(NC(=S)Nc1ncccn1)c1ccccc1Br,44.5% (active)
2,Cc1nn(-c2ccccc2)c2c1C(c1cccc([N+](=O)[O-])c1)N(c1ccccc1)C(=O)N2 (stereo unspecified),10.1%
3,C[C@H](O)C#Cc1cnc2c(c1)C(=O)N([C@@H](C)CO)C[C@@H](C)[C@@H](CN(C)C(=O)Cc1ccccn1)O2,-2.01%
4,CCCNC(=O)Nc1ccc2c(c1)C(=O)N(C)C[C@H](OC)[C@H](C)CN(Cc1cccnc1)[C@@H](C)CO2,-1.39%
5,COCC#Cc1cnc2c(c1)C(=O)N([C@@H](C)CO)C[C@@H](C)[C@H](CN(C)C(=O)c1cnccn1)O2,3.45%
6,C[C@H](CO)N1C[C@H](C)[C@@H](CN(C)C(=O)Nc2ccccc2)Oc2ncc(C3=CCCC3)cc2C1=O,1.19%
7,N=c1c2c3c(sc2nc2n1CCCCC2)CCCC3,24.2%
8,CCCC(=O)Nc1ccc2c(c1)C(=O)N(C)[C@@H]1CC[C@H](CC(=O)Nc3cn(C)nc3C)O[C@H]1CO2,-3.47%
9,O=c1oc2cc(O)ccc2cc1-c1ccc(F)cc1,47.3% (active)
10,COCC1CCN(C(=O)CCc2nnc(C3(c4ccc(Cl)cc4)CCC3)o2)C1 (stereo unspecified),52% (active)
11,Cc1ccc(S(=O)(=O)N2C[C@H](O)COC[C@@H]3O[C@H](CC(=O)N[C@H]4CCN(Cc5ccccc5)C4)CC[C@H]32)cc1,-2.58%
12,C[C@H](NC(=O)c1ccccc1)C(=O)OCC(=O)c1c[nH]c2ccccc12,4.74%
13,CCOC(=O)Cc1csc(NC(=O)Nc2ccccc2)n1,47.4% (active)
14,C[C@H]1CN([C@@H](C)CO)C(=O)c2cc(C3=CCCCC3)cnc2O[C@H]1CN(C)Cc1ccncc1,-11.9%
15,COc1ccc(NC(=O)N(C)C[C@@H]2Oc3ccc(NC(=O)CCN4CCOCC4)cc3C(=O)N([C@@H](C)CO)C[C@H]2C)cc1,2.67%
16,C[C@@H]1CCCCO[C@H](CN(C)S(C)(=O)=O)[C@@H](C)CN([C@H](C)CO)C(=O)c2cc(NC(=O)Nc3ccc4c(c3)OCO4)ccc2O1,6.3%
17,O=C(NC1=NCCS1)c1ccc(Cl)s1,56.6% (active)
18,Cc1ccc(C2=Nc3c(ccc4ccccc34)C(c3ccncc3)=NN2)cc1,10%
19,NS(=O)(=O)c1ccc(N=Nc2c(O)[nH]c3ccc(Br)cc23)cc1,-6.6%
20,Cc1ccc(S(=O)(=O)N(C)C[C@@H]2OCCCC[C@@H](C)Oc3ccc(NC(=O)Nc4ccc(C(F)(F)F)cc4)cc3C(=O)N([C@@H](C)CO)C[C@@H]2C)cc1,1.3%
21,CO[C@@H]1CN(C)C(=O)c2cc(NC(=O)Nc3cccc(Cl)c3)ccc2OC[C@@H](C)N(C)C[C@@H]1C,-1.87%
22,Clc1ccccc1SCc1nc2ccccc2[nH]1,53% (active)
23,COc1cccc(NC(=O)Nc2ccc(F)cc2)c1,47.9% (active)
24,O=C(c1cc(-c2ccc(O)cc2)on1)N1CCOCC1,-6.48%
25,C[C@@H]1CN([C@@H](C)CO)S(=O)(=O)c2ccc(C#Cc3ccccc3F)cc2O[C@H]1CN(C)C(=O)c1ccc2c(c1)OCO2,0.756%
26,COCC1CCN(C(=O)c2ccc3oc(Cc4ccccc4)nc3c2)C1 (stereo unspecified),22.8%

row,Compound,reporter increase
1,CO[C@@H]1CC[C@H]2CCOc3c(C#N)cccc3C(=O)N(C)C[C@@H](OC)[C@H](C)C(=O)N(C)C[C@@H]1O2,-3.58%
2,FC(F)(F)c1ccnc(Oc2ccc(C3=NCCS3)cc2)c1,45.6% (active)
3,COc1cccc(/C(C)=N/Nc2ncc(Cl)cc2Cl)c1,54% (active)
4,Cc1ccc(Nc2ncnc3c2cnn3C)c(C)c1,-6%
5,CCCNC(=O)C[C@H]1C[C@@H]2c3cc(NC(=O)C4CCOCC4)ccc3O[C@@H]2[C@H](CO)O1,-3.13%
6,Cc1ccc(/C=N/NC(=O)Cn2nc(C)c(Br)c2C)o1,-0.989%
7,Cc1csc(NC(=O)C2=COCCO2)n1,39.3%
8,COc1cc(Cl)ccc1OCc1cc(C(=O)N2CC[C@@H]3CCCC[C@H]3C2)no1,52.6% (active)
9,N#CNC1=NCN(CCc2ccccc2)CN1,-7.73%
10,COc1cc(-c2nnc(NC(=O)C3=COCCO3)o2)cc(OC)c1OC,-0.666%
11,S=C1NC(c2ccccc2)=NCN1c1ccc(Br)cc1,30.7%
12,CO[C@@H]1CN(C)C(=O)c2cc(NC(=O)C3CCCCC3)ccc2OC[C@@H](C)N(C(=O)Nc2ccc(C(F)(F)F)cc2)C[C@H]1C,9.31%
13,CCCN1C[C@@H](C)[C@H](OC)CN(C)C(=O)c2ccc(NC(=O)C3CCOCC3)cc2OC[C@@H]1C,-4.1%
14,COc1ccc(C(=O)Nc2ccc3c(c2)OC[C@H](C)N(C(C)=O)C[C@@H](C)[C@H](OC)CN(C)C3=O)cc1,-0.383%
15,COc1ccccc1-c1sc2ccccc2c1-c1ccc(C(C)=O)cc1,34.4%
16,COc1ccc(-c2cc(C(=O)N3CCN(c4ccc(F)cc4)CC3)no2)cc1,5.86%
17,CCC(=O)N[C@H]1CC[C@@H](CC(=O)NCc2cc(F)cc(F)c2)O[C@@H]1CO,0.353%
18,Cc1ccc(S(=O)(=O)Oc2ccc(/C=N/NC(=O)c3ccncc3)cc2)cc1,4.2%
19,COc1ccc(NC(=O)N[C@H]2CC[C@@H](CCNS(=O)(=O)c3cccc(Cl)c3)O[C@H]2CO)cc1,1.55%
20,O=C(C[C@H]1CC[C@@H](NC(=O)Cc2ccccn2)[C@H](CO)O1)NCCc1ccccc1,3.63%
21,O=c1cc(CN2CCCCCCC2)c2c(ccc3ccccc32)o1,2.61%
22,CS(=O)(=O)N1C[C@@H](O)COC[C@@H]2O[C@H](CC(=O)NC3Cc4ccccc4C3)CC[C@H]21,-3.82%
23,CCCC(=O)Nc1ccc2c(c1)OC[C@@H](C)N(Cc1ccccc1F)C[C@@H](C)[C@H](OC)CN(C)C2=O,-2.03%
24,Cc1ccc(NC(=O)CCCNC(=O)c2ccc(Cl)cc2)cc1S(=O)(=O)N1CCCCC1,-3.1%
25,O=C(C1CCC1)N1C[C@@H]2[C@H](c3ccccc31)[C@H](CO)N2C(=O)c1ccccc1,-1.2%
